Laboratory results taken from PMC5540273 (PLoS ONE, 2017).

Key:
Conditions in all cases: concentration: 1 μM, replicates: in singlicate; n = 1
SRMS = test system: SRMS
SRPK1 = test system: SRPK1
SRPK2 = test system: SRPK2
SRPK3 = test system: SRPK3
STK16 = test system: STK16
STK33 = test system: STK33
STK35 = test system: STK35
STK36 = test system: STK36
STK39 = test system: STK39
SYK = test system: SYK
SgK110 = test system: SgK110
TAK1 = test system: T1, TAK1
T1 construct: gene MAP3K7

TAOK1 = test system: TAOK1
TAOK2 = test system: TAOK2
TAOK3 = test system: TAOK3
TBK1 = test system: TBK1
TEC = test system: TEC
TESK1 = test system: TESK1
TGFBR1 = test system: TGFBR1
TGFBR2 = test system: TGFBR2
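Further: KINOMEscan kinase panel screen.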

Compound | %Inh (SRMS) [%] | %Inh (SRPK1) [%] | %Inh (SRPK2) [%] | %Inh (SRPK3) [%] | %Inh (STK16) [%] | %Inh (STK33) [%] | %Inh (STK35) [%] | %Inh (STK36) [%] | %Inh (STK39) [%] | %Inh (SYK) [%] | %Inh (SgK110) [%] | %Inh (TAK1) [%] | %Inh (TAOK1) [%] | %Inh (TAOK2) [%] | %Inh (TAOK3) [%] | %Inh (TBK1) [%] | %Inh (TEC) [%] | %Inh (TESK1) [%] | %Inh (TGFBR1) [%] | %Inh (TGFBR2) [%]
CN1c2ccc(-c3ccc(C(=O)NCCO)cc3)cc2-c2[nH]ncc2S1(=O)=O | 0 | 12 | 5 | 1 | 2 | 9 | 26 | 30 | 13 | 41 | 0 | 63 | 0 | 30 | 0 | 31 | 1 | 17 | 0 | 0
CSc1nn2c(=O)cc(N3CCOCC3)nc2n1Cc1cccc(Cl)c1Cl [GSK2347225] | 0 | 13 | 0 | 0 | 14 | 3 | 65 | 28 | 0 | 30 | 0 | 0 | 2 | 0 | 3 | 10 | 18 | 7 | 0 | 0
CNc1nccc(-c2c(-c3ccc(F)cc3)ncn2CCCN2CCOCC2)n1 [SB-222516] | 0 | 19 | 0 | 0 | 0 | 21 | 0 | 0 | 8 | 0 | 7 | 0 | 0 | 0 | 0 | 5 | 33 | 10 | 0 | 16
Cc1ccc(NC(=O)c2cccc(C#N)c2)cc1-c1ccc(C(=O)Nc2ccncc2)cc1 [GSK1398463] | 0 | 11 | 0 | 12 | 0 | 0 | 5 | 0 | 16 | 0 | 3 | 0 | 0 | 23 | 3 | 20 | 11 | 0 | 0 | 0
FC(F)(F)c1ccc(-c2nn3ncccc3c2-c2ccnc(Nc3cccc(C(F)(F)F)c3)n2)cc1 [GW828205] | 30 | 0 | 36 | 8 | 14 | 5 | 0 | 0 | 0 | 20 | 23 | 0 | 0 | 32 | 0 | 51 | 7 | 3 | 0 | 0
Clc1cccc(-c2nc(Nc3ccncc3)c3ccccc3n2)c1 [GW873004] | 2 | – | 43 | 0 | 0 | 26 | 0 | 3 | 0 | 33 | 38 | 0 | 0 | 4 | 0 | 11 | 17 | 19 | – | 17
C[C@@H]1CCN(C(=O)CO)C[C@@H]1N(C)c1ncnc2[nH]ccc12 | 0 | 24 | 0 | 0 | 0 | 2 | 4 | 0 | 0 | 3 | 0 | 27 | 0 | 0 | 0 | 1 | 3 | 12 | 7 | 4
Nc1nc(-c2ccc3c(N)n[nH]c3c2)cc(N2CCCCC2)n1 [GSK2228768] | 0 | 45 | 0 | 0 | 5 | 0 | 0 | 0 | 0 | 8 | 0 | 0 | 0 | 0 | 0 | 23 | 2 | 0 | 0 | 0
CSc1ccc(NC2=C(c3ccccc3Cl)C(=O)NC2=O)cc1 [SB-342411] | 0 | 7 | 0 | 5 | 14 | 0 | 5 | 48 | 19 | 23 | 0 | 7 | 0 | 1 | 0 | 27 | 10 | 6 | 0 | 0
